PubChem BioAssay AID1159580 (chemical genetic matrix, 2015)
Where “and” joins values, the source holds several entries; their conditions need not be identical. Equal entries are not always repeated. Out of some 5,500 compounds screened, about 2,000 (36%) were called active. Inconclusive results (about 18%) are left out. Cut-off read from the data, not from the text of the source: active = normalized growth mostly below about 0.91 (no sharp cut-off); inconclusive = no clear call, values can overlap the other calls; inactive = mostly above about 0.92. This is one part of the list.

Assay: chemical genetic growth profiling, strain panel (AID 1159580);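 note: tested at 20 µM; growth read once vehicle control cultures reached saturation at 30 °C; 1 = growth at the plate median or of vehicle wells; lower values mean less growth of the strain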
Settings: S. cerevisiae deletion strains, growth OD

Measured: normalized growth

C1CCc2nnnn2CC1
inactive: locus YAL013W, strain DEP1, stronger effect = lower value 1.01 | locus YAL021C, strain ccr4, stronger effect = lower value 1.01 | locus YAL026C, strain drs2, stronger effect = lower value 1.01 | locus YAL030W, strain snc1, stronger effect = lower value 1 | locus YAL040C, strain CLN3, stronger effect = lower value 0.98 | locus YBL061C, strain skt5, stronger effect = lower value 1.01 | locus YBR009C, strain hhf1, stronger effect = lower value 1.01 | locus YBR021W, strain FUR4, stronger effect = lower value 1.01 | locus YBR023C, strain chs3, stronger effect = lower value 1.01 | locus YBR171W, strain sec66, stronger effect = lower value 1.01 | locus YBR229C, strain ROT2, stronger effect = lower value 1.01 | locus YBR231C, strain swc5, stronger effect = lower value 1 | locus YBR279W, strain paf1, stronger effect = lower value 1.01 | locus YCL011C, strain gbp2, stronger effect = lower value 1 | locus YCL016C, strain dcc1, stronger effect = lower value 1 | locus YCL029C, strain bik1, stronger effect = lower value 1.03 | locus YCL061C, strain MRC1 (second series), stronger effect = lower value 1 | locus YCL061C, strain MRC1, stronger effect = lower value 0.998 | locus YCL069W, strain vba3, stronger effect = lower value 1 | locus YCR088W, strain abp1, stronger effect = lower value 1.02 | locus YDL005C, strain med2, stronger effect = lower value 0.999 | locus YDL035C, strain GPR1, stronger effect = lower value 1.01 | locus YDL040C, strain nat1, stronger effect = lower value 1 | locus YDL074C, strain BRE1, stronger effect = lower value 1.03 | locus YDL101C, strain DUN1, stronger effect = lower value 1.03 | locus YDL134C, strain PPH21, stronger effect = lower value 1.01 | locus YDL185W, strain tfp1, stronger effect = lower value 1.01 | locus YDL192W, strain arf1, stronger effect = lower value 1.01 | locus YDR001C, strain nth1, stronger effect = lower value 1.01 | locus YDR069C, strain doa4, stronger effect = lower value 1.01 | locus YDR101C, strain arx1, stronger effect = lower value 1.01 | locus YDR137W, strain rgp1, stronger effect = lower value 1.02 | locus YDR150W, strain NUM1, stronger effect = lower value 1.01 and 1 | locus YDR159W, strain sac3, stronger effect = lower value 1 | locus YDR162C, strain NBP2, stronger effect = lower value 0.994 | locus YDR195W, strain ref2 0.985 | locus YDR297W, strain sur2, stronger effect = lower value 1.02 | locus YDR318W, strain mcm21, stronger effect = lower value 1.02 | locus YDR334W, strain swr1, stronger effect = lower value 1.01 | locus YDR335W, strain msn5, stronger effect = lower value 1.01 | locus YDR363W, strain ESC2, stronger effect = lower value 1.01 | locus YDR388W, stronger effect = lower value 1 | locus YDR392W, strain spt3, stronger effect = lower value 1.03 | locus YDR502C, strain sam2, stronger effect = lower value 1 | locus YEL003W, strain gim4, stronger effect = lower value 1.01 | locus YEL037C, strain rad23, stronger effect = lower value 1 | locus YEL061C, strain CIN8 (second series), stronger effect = lower value 1.01 | locus YEL061C, strain CIN8, stronger effect = lower value 1.01 | locus YER002W, strain NOP16, stronger effect = lower value 1.01 | locus YER015W, strain faa2, stronger effect = lower value 1 | locus YER016W, strain bim1, stronger effect = lower value 1.01 | locus YER110C, stronger effect = lower value 1.02 | locus YER111C, strain swi4, stronger effect = lower value 1 | locus YER155C, strain BEM2 (second series), stronger effect = lower value 1.02 | locus YER155C, strain BEM2, stronger effect = lower value 1 | locus YER167W, strain BCK2, stronger effect = lower value 1 | locus YFR010W, strain ubp6, stronger effect = lower value 1.01 | locus YGL078C, strain dbp3, stronger effect = lower value 1 | locus YGL086W, strain mad1, stronger effect = lower value 0.99 | locus YGL173C, strain kem1, stronger effect = lower value 1.02 | locus YGL227W, strain vid30, stronger effect = lower value 1 | locus YGL240W, strain doc1, stronger effect = lower value 1.01 | locus YGL248W, strain PDE1, stronger effect = lower value 1.01 | locus YGL253W, strain hxk2, stronger effect = lower value 1 | locus YGR078C, strain PAC10, stronger effect = lower value 1 and 1.03 | locus YGR135W, strain pre9, stronger effect = lower value 1.03 | locus YGR229C, strain SMI1, stronger effect = lower value 0.969 and 1.01 | locus YGR252W, strain gcn5, stronger effect = lower value 0.941 | locus YHR013C, strain ard1, stronger effect = lower value 1.02 | locus YHR027C, strain rpn1, stronger effect = lower value 1.01 | locus YHR030C, strain SLT2, stronger effect = lower value 1.01 and 0.966 | locus YHR079C, strain IRE1 (second series), stronger effect = lower value 1.02 | locus YHR079C, strain IRE1, stronger effect = lower value 0.964 | locus YHR094C, strain hxt1, stronger effect = lower value 1.01 | locus YHR129C, strain ARP1, stronger effect = lower value 1.02 | locus YHR142W, strain chs7, stronger effect = lower value 1.01 | locus YHR200W, strain rpn10, stronger effect = lower value 1.01 | locus YIL066C, strain RNR3, stronger effect = lower value 1.02 | locus YIL073C, strain SPO22, stronger effect = lower value 1.01 | locus YIL125W, strain kgd1, stronger effect = lower value 1 | locus YIR030C, strain dcg1, stronger effect = lower value 1.01 | locus YJL092W, strain hpr5, stronger effect = lower value 1 | locus YJL095W, strain BCK1 (second series), stronger effect = lower value 1 | locus YJL095W, strain BCK1, stronger effect = lower value 1.02 and 0.967 | locus YJL115W, strain asf1, stronger effect = lower value 0.993 | locus YJL129C, strain trk1, stronger effect = lower value 1.01 | locus YJL134W, strain LCB3, stronger effect = lower value 1.01 | locus YJL154C, strain vps35, stronger effect = lower value 1 | locus YJL164C, strain tpk1, stronger effect = lower value 1 | locus YJL166W, strain qcr8, stronger effect = lower value 1.01 | locus YJL168C, strain set2, stronger effect = lower value 1.01 | locus YJL187C, strain SWE1 (second series), stronger effect = lower value 1.04 | locus YJL187C, strain SWE1, stronger effect = lower value 1.02 | locus YJR043C, strain POL32, stronger effect = lower value 1.01 | locus YJR066W, strain TOR1, stronger effect = lower value 0.921
